Experimental data from PubChem BioAssay (NCATS).
Results filed as inconclusive are left out. Activity calls are given as the source filed them. The call rests on the fitted dose curve; in most records, active means well fitted curve in the direction sought with a large enough effect; inconclusive means small, poorly fitted or top-dose-only effect, or another doubt; inactive means no such curve, though single readings can be large; an effect the other way counts as inactive or inconclusive.

How the values were obtained:
[1] = Cellular Toxicity (caspase-3) Mesangial (AID 660); details: mesangial cells, normalized: DMSO 0%, 100 µM tamoxifen 100%; at 91.7 µM (top of the series);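 further: combined caspase 3 and 7 activity read by Caspase-Glo luminescence; cells exposed to compound for 16 h before the caspase read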
Method in brief: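 Concentration-response qHTS: compound-induced rise in caspase 3/7 luminescence in human mesangial cells after 16 h, normalized to DMSO and 100 uM tamoxifen controls.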

[2] = Cellular Toxicity (caspase-3) SK-N-SH (AID 661);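 further: 0% = DMSO basal and 100% = 10 µM staurosporine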
Method in brief: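 Caspase 3/7 activation is measured as a luminescence increase from aminoluciferin released by substrate cleavage in SK-N-SH cells after 16 hr compound treatment; values are AC50 from concentration-response curves.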

[3] = Cellular Toxicity (caspase-3) H-4-II-E (AID 663); details: H-4-II-E rat hepatoma, scaled: DMSO 0%, 100 µM tamoxifen 100%; at 92.2 µM (top of the series);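 further: cells exposed to compound for 16 hr before readout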
Method in brief: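 Apoptosis induction is scored as increased luminescence from caspase 3/7 substrate cleavage in rat hepatoma H-4-II-E cells exposed to compound for 16 hr. Activity is scaled between DMSO and 100 uM tamoxifen.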

[4] = Cellular Toxicity (caspase-3) Hek293 (AID 664); details: HEK293 caspase-3 activation, DMSO = 0%, 100 µM tamoxifen = 100%; at 92.2 µM (top of the series);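 further: cells exposed to compound for 16 h at 37 °C before readout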
Method in brief: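 Activation of caspase-3/7 is measured as increased luminescence from cleaved peptide-aminoluciferin substrate in HEK293 cells treated 16 hours at 37 °C. AC50 values come from Hill-equation fits of concentration-response data.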

[5] = Cellular Toxicity (caspase-3) N2a (AID 665);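 further: compound exposure lasted 16 h at 37 °C before readout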
Method in brief: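 Plated mouse neuroblastoma N2a cells received titrated compounds for 16 h in complete medium. Caspase activity was then detected with a peptide-aminoluciferin luminescent reagent.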

[6] = Cellular Toxicity (caspase-3) NIH 3T3 (AID 666);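 further: 0% = DMSO basal and 100% = 100 µM tamoxifen stimulation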
Method in brief: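 Concentration-response qHTS in NIH 3T3 mouse fibroblasts scores caspase-3/7 activation as rising luminescence after 16 hr compound exposure. Signals are scaled between DMSO-only and 100 uM tamoxifen.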

[7] = Cellular Toxicity (caspase-3) Renal Proximal Tubule (AID 667); details: Potency: caspase-3 activation;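 further: cells exposed to compound for 16 hours at 37 °C before detection; 0% = DMSO basal and 100% = 10 µM staurosporine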
Method in brief: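 Luminescent caspase 3/7 signal from peptide-aminoluciferin cleavage measures apoptosis in freshly isolated rat kidney proximal tubule cells after 16 h compound exposure. Concentration-response data are normalized to DMSO and 10 uM staurosporine, and AC50 values come from Hill equation fits.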

[8] = target: Cytochrome P450 3A4 (Homo sapiens) (UniProt P08684); assay: qHTS Assay for Inhibitors and Substrates of Cytochrome P450 3A4 (AID 884); further: on the % scale 0 is the no-effect control and ±100 the full control effect; nearly all actives have a fitted effect of over 50% in size
Method in brief: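 20 nM human CYP3A4 with 25 uM Luciferin-PPXE (at KM) in 200 mM KPO4, preincubated 10 min with compound; NADPH regeneration started a 60 min RT reaction. Luciferin detected by luminescence, normalized to 57 uM ketoconazole as full inhibition.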

[9] = Cell Viability - LYMP2-001 (AID 921);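 further: 0% = DMSO only and full inhibition = tetraoctylammonium bromide control wells; nearly all actives have a fitted effect of over 70% in size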
Method in brief: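 CellTiter-Glo luminescence (intracellular ATP) after 24 hr compound exposure at 37 C, 2500 lymphoblastoid cells/well in complete medium. AC50 fitted with standard Hill equation; tetraoctylammonium bromide positive control.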

[10] = MultiTox-Fluor Cytotoxicity Assay - LYMP1-001 - Dead Cells (AID 946)
Method in brief: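 Seed 2500 LYMP1-001 cells/well, incubate 5 hr at 37 C; add compound, 16 hr at 37 C; add MultiTox-Fluor reagent, 60 min RT; read dead-cell fluorescence Ex/Em=485/520. Normalize to DMSO and 15 uM tetraoctylammonium bromide.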

[11] = MultiTox-Fluor Cytotoxicity Assay - LYMP1-001 - Live Cells (AID 947);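 further: 0% = DMSO only and full inhibition = tetraoctylammonium bromide control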
[12] = Cell Viability - LYMP1-002 - Assay at 16 hr (AID 948);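 further: 0% = DMSO alone and full effect = 92 µM tetraoctylammonium bromide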
Method in brief: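 LYMP1-002 human lymphoblastoid cells, 2500/well; 5 hr 37 C; cpd 16 hr 37 C; CellTiter-Glo 30 min RT; luminescence (ATP). Concentration-response, Hill-fit AC50. Pos ctrl tetraoctylammonium bromide.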

[13] = MultiTox-Fluor Cytotoxicity Assay - LYMP1-002 - Live Cells (AID 955); further: on the % scale 0 is the no-effect control and ±100 the full control effect
Method in brief: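 Cytotoxicity in the human lymphoblastoid line LYMP1-002 is measured as loss of live-cell protease activity after 16 h treatment in complete culture medium. AC50 is derived from Hill-equation fits of qHTS concentration-response data.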

[14] = MultiTox-Fluor Cytotoxicity Assay - LYMP1-003 - Dead Cells (AID 961);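 further: cells exposed to compound for 16 h at 37 °C; nearly all actives have a fitted effect of over 70% in size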
Method in brief: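 LYMP1-003 lymphoblastoid, 2500 cells/well, 5 hr settle then 16 hr cpd at 37 C; MultiTox-Fluor reagent 60 min RT; Ex/Em 485/520 dead-cell signal; norm. DMSO = 0%, 15 uM tetraoctylammonium bromide = 100%; Hill AC50.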

[15] = MultiTox-Fluor Cytotoxicity Assay - LYMP1-003 - Live Cells (AID 962);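 further: cells exposed to compound for 16 hours at 37 °C; 0% = DMSO only and full loss = 92 µM tetraoctylammonium bromide; cytotoxic hits lower the live-cell protease signal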
Method in brief: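 Cells plated at 2500 per well and incubated 5 hr; compounds added and incubated 16 hr at 37 C; MultiTox-Fluor reagent added for 60 min at room temperature; fluorescence of liberated AFC measured at 405/510 nm.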

[16] = Cell Viability - LYMP1-003 - Assay at 24 hr (AID 963);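 further: plate controls were DMSO only for no effect and tetraoctylammonium bromide positive control for full effect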
Method in brief: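 Acute toxicity in LYMP1-003 lymphoblastoid cells: 24 hr compound treatment at 37 C, ATP measured with CellTiter-Glo after 30 min at room temperature. AC50 derived by fitting the Hill equation to qHTS titrations.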

[17] = Cell Viability - LYMP1-003 - Assay at 40 hr (AID 964); further: on the % scale 0 is the no-effect control and ±100 the full control effect; nearly all actives have a fitted effect of over 60% in size
Method in brief: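 This qHTS cytotoxicity screen treats human lymphoblastoid cells (LYMP1-003) with compounds for 40 hr and quantifies cellular ATP via luciferase luminescence.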

[18] = Cell Viability - LYMP2-003 (AID 965);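 further: cells exposed to compounds for 24 h before reading; 0% = DMSO only and full effect = 92 µM tetraoctylammonium bromide; nearly all actives have a fitted effect of over 50% in size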
Method in brief: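 CellTiter-Glo luminescence (cellular ATP) after 24 h compound exposure at 37 C in complete medium; 2500 cells/well, 5 h settling beforehand. Concentration-response fitted to standard Hill equation for AC50. Tetraoctylammonium bromide served as positive control.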

[19] = MultiTox-Fluor Cytotoxicity Assay - LYMP1-002 - Dead Cells (AID 960);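 further: cells exposed to compound for 16 h at 37 °C; nearly all actives have a fitted effect of over 60% in size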
Method in brief: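 Acute cytotoxicity in a human lymphoblastoid line is scored as rising dead-cell protease signal after 16 hr exposure at 37 C, measured fluorometrically (485/520).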

Sequence of Cytochrome P450 3A4 (Homo sapiens) (P08684 whole entry, looked up): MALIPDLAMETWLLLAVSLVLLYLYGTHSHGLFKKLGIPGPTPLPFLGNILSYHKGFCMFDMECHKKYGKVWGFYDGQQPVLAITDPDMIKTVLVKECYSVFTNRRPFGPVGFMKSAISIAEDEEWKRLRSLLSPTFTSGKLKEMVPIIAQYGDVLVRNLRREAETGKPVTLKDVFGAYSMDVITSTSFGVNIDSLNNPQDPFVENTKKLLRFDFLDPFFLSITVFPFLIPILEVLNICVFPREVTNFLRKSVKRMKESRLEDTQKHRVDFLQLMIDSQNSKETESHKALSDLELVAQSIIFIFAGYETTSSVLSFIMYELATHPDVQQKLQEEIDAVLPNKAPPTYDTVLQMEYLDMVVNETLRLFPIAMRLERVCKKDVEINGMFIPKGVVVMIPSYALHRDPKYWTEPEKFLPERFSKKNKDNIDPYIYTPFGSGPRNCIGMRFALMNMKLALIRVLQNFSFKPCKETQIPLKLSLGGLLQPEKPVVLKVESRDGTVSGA

Cc1ccccc1C(N)=O
inactive: caspase-3 activation [1] 2.19% | outcome [2] | caspase-3 activation [3] 1.38% | caspase-3 activation [4] 3.64% | outcome [5] | outcome [6] | Potency [7] | Potency [8] | Potency [9] | outcome [10] | outcome [11] | outcome [12] | outcome [13] | Potency [14] | Potency [15] | Potency [16] | Potency [17] | Potency [18]

CO[Si](CCCNCCC[Si](OC)(OC)OC)(OC)OC
inactive: caspase-3 activation [1] 0.876% | outcome [2] | caspase-3 activation [3] 0.962% | caspase-3 activation [4] -1.43% | outcome [5] | outcome [6] | Potency [7] | Potency [8] | Potency [9] | outcome [10] | outcome [11] | outcome [12] | outcome [13] | Potency [14] | Potency [15] | Potency [16] | Potency [18]

Fc1ccccc1
inactive: caspase-3 activation [1] -0.0832% | outcome [2] | caspase-3 activation [3] -0.374% | caspase-3 activation [4] -1.91% | outcome [5] | outcome [6] | Potency [7] | Potency [8] | Potency [9] | outcome [10] | outcome [11] | outcome [12] | outcome [19] | Potency [14] | Potency [16] | Potency [17] | Potency [18]

O=Cc1ccc(CO)o1
inactive: caspase-3 activation [1] -0.0811% | outcome [2] | caspase-3 activation [3] 1.58% | caspase-3 activation [4] -1.08% | outcome [5] | outcome [6] | Potency [7] | Potency [8] | Potency [9] | outcome [10] | outcome [11] | outcome [12] | outcome [19] | Potency [14] | Potency [15] | Potency [16] | Potency [17] | Potency [18]

Nc1ccccc1S(=O)(=O)O
inactive: caspase-3 activation [1] -0.218% | outcome [2] | caspase-3 activation [3] -0.112% | caspase-3 activation [4] 1.83% | outcome [5] | outcome [6] | Potency [7] | Potency [8] | Potency [9] | outcome [10] | outcome [11] | outcome [12] | outcome [13] | Potency [14] | Potency [15] | Potency [16] | Potency [17] | Potency [18]

C=CC(=O)NC(C)C
inactive: caspase-3 activation [1] 1.12% | outcome [2] | caspase-3 activation [3] 0.575% | caspase-3 activation [4] 2.01% | outcome [5] | outcome [6] | Potency [7] | Potency [8] | Potency [9] | outcome [10] | outcome [11] | outcome [12] | outcome [13] | Potency [14] | Potency [15] | Potency [16] | Potency [17] | Potency [18]

NCCCCCCN
inactive: caspase-3 activation [1] 0.654% | outcome [2] | caspase-3 activation [3] 1.31% | caspase-3 activation [4] -1.45% | outcome [5] | outcome [6] | Potency [7] | Potency [8] | Potency [9] | outcome [10] | outcome [11] | outcome [12] | outcome [13] | Potency [14] | Potency [15] | Potency [16] | Potency [17] | Potency [18]

FC(F)(F)c1cccc(Cl)c1
inactive: caspase-3 activation [1] -0.53% | outcome [2] | caspase-3 activation [3] 0.296% | caspase-3 activation [4] 0.768% | outcome [5] | outcome [6] | Potency [7] | Potency [8] | Potency [9] | outcome [10] | outcome [11] | outcome [12] | outcome [19] | Potency [14] | Potency [15] | Potency [16] | Potency [17] | Potency [18]

C=CCCC
inactive: caspase-3 activation [1] -0.34% | outcome [2] | caspase-3 activation [3] 1.14% | caspase-3 activation [4] -1.75% | outcome [5] | outcome [6] | Potency [7] | Potency [8] | outcome [10] | outcome [11] | outcome [12] | outcome [13] | outcome [19] | Potency [14] | Potency [15] | Potency [16] | Potency [17] | Potency [18]

CC(=O)Nc1ccc(N)cc1
inactive: caspase-3 activation [1] 0.253% | outcome [2] | caspase-3 activation [3] -0.322% | caspase-3 activation [4] -0.0268% | outcome [5] | outcome [6] | Potency [7] | Potency [8] | outcome [10] | outcome [11] | outcome [12] | outcome [13] | outcome [19] | Potency [14] | Potency [15] | Potency [16] | Potency [17] | Potency [18]
